Most compounds without a hit are left out; they make up all but 2.2% or so of the library.
CRFBP-R2 agonist = agonists of CRF-BP/CRF-R2 complex, primary screen, cell-based, HEK293, calcium dye fluorescence, uHTS | activation, % at 13.2 µM | actives 0.46% (n = 350,000) | calcium dye fluorescence (FLIPR); percent of saturating CRF peptide response | CRF-binding protein / CRF receptor 2 complex (human) | AID 588473, 2011;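 active = activation of at least 50%, plus an integration ratio under a set limit after plate pattern correction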;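 also: plate controls were neutral control wells without compound for no effect and CRF at EC100 for full effect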
Cardiac RTF inh = cardiac RTF calcium sensitivity inhibitors, primary screen, biochemical, IANBD-TnC fluorescence, EC70 calcium. actives 0.12% (n = 340,000). Troponin I, cardiac muscle (Homo sapiens) + Troponin T, cardiac muscle (Homo sapiens) + …. IANBD-labeled cardiac RTF, Ca2+ fluorescence. AID 493244, 2011. inhibition, % at 7.15 µM;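 active = inhibition above the mean inhibition of all tested compounds plus 3 SD, cut at about 17% in these data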;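 also: assay run at fixed EC70 calcium of 1.6 mM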
cardiac RTF act = cardiac RTF calcium sensitivity activators, primary screen, biochemical, IANBD-TnC fluorescence, EC20 calcium. Troponin I, cardiac muscle (Homo sapiens) + Troponin T, cardiac muscle (Homo sapiens) + …. IANBD-labeled TnC RTF fluorescence at EC20 calcium; 0% EC20 calcium, 100% full calcium. activation, % at 7.2 µM. actives 0.24% (n = 340,000). AID 493008, 2010;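 active = activation above the mean over all tested compounds plus 3 SD, cut at about 30% in these data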;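 also: rise in fluorescence read as greater calcium sensitivity of cardiac thin filaments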
Myeloid diff MLP = induction of myeloid progenitor differentiation, primary screen, cell-based, flow cytometry, MLPCN library. actives 1% (n = 360,000). calls only at 10 µM. ER-HoxA9 myeloid progenitors, lysozyme-GFP differentiation. AID 624256, 2012;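 active = normalized GFP-positive differentiation at or above the plate's own cutoff, the solvent-only control mean plus 3 SD; inconclusive = no clear call, values can overlap the other calls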;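 also: cells exposed to compound for four days before flow analysis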
CRFBP-R2 block = antagonists of CRF-BP/CRF-R2 complex, primary screen, cell-based, HEK293, calcium dye fluorescence, uHTS | actives 0.59% (n = 350,000) | AID 588475, 2011 | CRF-induced calcium fluorescence | inhibition, % at 11.8 µM;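 active = inhibition of the ligand-induced calcium signal above about 50% at the single tested concentration, limit read from the data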
Myeloid diff = inducers of myeloid progenitor differentiation, confirmation, cell-based, GFP/Mac1 flow cytometry, cherry pick 01. shares compounds with Myeloid diff MLP. ER-HoxA9 myeloid progenitors, GFP/Mac1 double-positive flow. calls only. actives 2% (n = 2,300). AID 651706, 2012;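 active = share of green or green-and-red cells above 9 and 9% in run 1 or 4 and 3% in run 2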
GFP autofluor = compound fluorescence in myeloid differentiation counter-screen. fluorescence response, % (test concentration not listed). AID 651707. actives 7.4% (n = 2,300). ER-HoxA9 myeloid progenitors, no estrogen, GFP autofluorescence flow cytometry; vehicle wells 0%, positive control 100%. shares compounds with Myeloid diff MLP;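 active = over 5% cells positive for green fluorescent reporter, or over 2% positive for both it and APC stain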;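 also: range taken on the double positive population between DMSO and positive control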
The depositor's hits bear a star; i = inactive; ? = inconclusive; . = no result given; + = active, no number.

SMILES	CRFBP-R2 agonist	Cardiac RTF inh	cardiac RTF act	Myeloid diff MLP	CRFBP-R2 block	Myeloid diff	GFP autofluor
CC(C)(C)C(=O)Nc1ccc(-c2cn3ccsc3n2)cc1	0	-3	2	i	0	i	0
CC(C)N(C(=O)[C@H]1C[C@H](CC(=O)NCCCn2ccnc2)C(=O)N2CCc3c([nH]c4cc(CCC(=O)N(C)C)ccc34)[C@]12C)C(C)C	1	0	-7	i	-3	.	.
CCn1cnnc1SCC(=O)c1c(N)n(C2CC2)c(=O)[nH]c1=O	1	-3	-2	i	5	.	.
COc1ccc2c(c1)NC(=O)CC(c1ccccc1)=N2	0	-4	-3	i	4	i	0
CS(=O)(=O)N(CCCC(=O)N1CCCCCC1)c1cccc(Cl)c1	1	-1	-2	i	7	.	.
O=C(C[C@@H]1CC[C@H](NC(=O)Cc2ccccn2)[C@@H](CO)O1)NCCc1ccccc1	.	.	.	i	.	.	.
COc1cccc(-c2nc(-c3ccccn3)no2)c1	-1	.	.	.	-12	.	.
Cc1cccc(-n2c(Cc3ccccc3)nnc2SCC(=O)N2CCOCC2)c1	0	0	3	i	1	i	1
CC(C)[C@H](NC(=O)c1ccco1)C(=O)Nc1ccc(OC(F)F)cc1	-1	-9	-6	i	1	.	.
COc1cccc(CN2CCC2(C)C(=O)Nc2cnc3ccccc3c2)c1F (stereo not drawn)	.	.	.	i	.	.	.
CC(=O)c1c(Cl)nc2cccc3c2c1-c1ccccc1C3=O	1	-15	3	i	-17	i	0
Cc1c(C=O)c2cc(OCc3ccccc3)ccc2n1C	0	4	1	i	6	.	.
CN(C)c1ncnc2c1ncn2C1OC(CO)C(O)C1O (stereo not drawn)	1	-9	-2	+	1	i	0
C=CCN1C(=O)C(O)(CC(=O)c2ccc(OC)cc2OC)c2cc(Br)ccc21 (stereo not drawn)	2	-4	-1	i	-6	i	0
CC(=O)Oc1ccc(/C=C2/SC(=S)N(Cc3ccccc3)C2=O)cc1	1	-5	3	+	-8	i	38*
CCCS(=O)(=O)NC(=O)C1(C)CCCN(C(=O)c2cc(C)nn2C(C)(C)C)C1 (stereo not drawn)	.	.	.	i	.	i	0
CC(C)(C)NC(=O)CCN(/N=C/c1ccc([N+](=O)[O-])o1)C1=NS(=O)(=O)c2ccccc21	7	-1	-3	+	12	i	1
Cc1ccccc1S(=O)(=O)NC(=O)C1(C)CCN1C(=O)CCc1ccc(Cl)cc1Cl (stereo not drawn)	.	.	.	i	.	.	.
COc1ccc(C(=O)N2CCC2)cc1S(=O)(=O)NCc1ccc(Cl)cc1	0	0	-4	i	-5	.	.
CC1=Cc2ccccc2C(C#N)N1C(=O)c1ccccc1 (stereo not drawn)	-2	-1	1	i	-11	.	.
COc1ccc(CCNC(=O)CN(c2ccc(OC)c(OC)c2)S(=O)(=O)c2ccccc2)cc1OC	-1	-7	-2	i	-4	.	.
Cn1ccc(C(=O)OCC(=O)c2ccccc2)n1	-1	1	11	+	4	i	0
CCc1nnc(NC(=O)CCS(=O)(=O)Cc2ccccc2)s1	-3	0	-8	+	8	i	1
Cc1cc(C)nc(N2CCCC(CCC(=O)NCc3ccc(F)c(F)c3)C2)n1 (stereo not drawn)	-2	-3	-5	i	27	.	.
O=C(OCCOc1ccc(Cl)cc1)c1cc(S(=O)(=O)N2CCCCC2)ccc1N1CCOCC1	2	-3	-3	i	13	.	.
SMILES	CRFBP-R2 agonist	Cardiac RTF inh	cardiac RTF act	Myeloid diff MLP	CRFBP-R2 block	Myeloid diff	GFP autofluor
CSc1cccc(NC(=O)CSc2nc3ccccc3o2)c1	-2	-17	6	i	7	.	.
CCOC(=O)C1(N(CC)CC)Sc2cc(C)ccc2NC1=O (stereo not drawn)	-1	-1	-2	i	-27	.	.
O=C(Nc1cccc(C(F)(F)F)c1)C1C2CC3OC(=O)C1C3C2 (stereo not drawn)	1	-4	-1	+	4	i	0
CCn1c2ccccc2c2cc(NC(=O)c3cccc(OC)c3)ccc21	3	-11	2	i	-6	.	.
CCCNC(=O)C12CCC(C)(c3nc4cc(C)c(C)cc4nc31)C2(C)C (stereo not drawn)	-1	-1	6	i	20	.	.
CC(Oc1ccc(Br)cc1)C(=O)N(Cc1ccccc1)c1c(N)n(Cc2ccccc2)c(=O)[nH]c1=O (stereo not drawn)	-2	.	.	i	-2	.	.
COC(=O)c1ccccc1N1C(=O)C2C(C1=O)C1C=CC2C12CC2 (stereo not drawn)	0	4	0	+	14	i	94*
Cc1occc1C(=O)Nc1nnc(C(F)(F)F)s1	28	-2	-1	i	-39	.	.
CC1CCc2sc(C(=O)NN=C3CCCC3)cc2C1 (stereo not drawn)	-1	.	.	+	-4	i	0
CCOC(=O)Cn1nnc(-c2cccc(OC)c2)n1	-1	-25	10	i	1	i	0
O=C(c1cccc(S(=O)(=O)NCc2ccccc2)c1)N1CCN(c2ccc(F)cc2)CC1	1	-4	-1	i	7	.	.
Cc1ccc([C@H]2N[C@]3(CCCN(Cc4ccc(Cl)cc4)C3=O)[C@H]3C(=O)N(Cc4ccccc4)C(=O)[C@@H]23)cc1	2	.	.	i	-7	.	.
Cc1nn(Cc2ccc([N+](=O)[O-])cc2)c(=O)n1-c1ccc(Cl)cc1	-1	-1	8	+	5	i	0
COc1ccc(CCn2c(C3CCCCC3)nc3c(c(=O)c4ccccc4n3C)c2=O)cc1OC	-7	-5	2	i	-2	.	.
Cc1cnc(C(=O)OCC(=O)c2ccccc2)cn1	1	-3	0	i	36	.	.
CCOCCn1ccc2c(OCC(=O)Nc3ccc(OC)c(OC)c3)cccc2c1=O	3	-20	2	i	5	.	.
Cn1nc(C(=O)OCC(=O)Nc2ccc3ccccc3c2)c2ccccc2c1=O	0	5	1	i	4	.	.
COc1cc2c(cc1OC)-c1cc3ccc4c(c3c[n+]1CC2)OCO4	13	-77	54*	+	3	+	1
N/C(Cc1cccc2ccccc12)=N\OC(=O)COc1ccccc1	-1	-2	-4	i	2	i	0
COc1cc(OC)c2c(-c3cccc(-c4ccc(O)cc4)c3)cc(=O)oc2c1	-2	-8	7	+	-14	i	5
COCCN(C(=O)COC(=O)CSc1ccccc1)c1c(N)n(Cc2ccccc2)c(=O)[nH]c1=O	0	-1	-1	i	1	.	.

Source: PubChem (several laboratories)
